Assay [1] concerns MYLK4.
In assay [2] the test system is MYLK.
The test system of assay [3] is MYO3A.
Assay [4] concerns NEK10.
The subject of assay [5] is NEK5.
The subject of assay [6] is NEK7.
Assay [7] has as its system NEK9.
Assay [8] relates to T1, NIM1.
T1 construct: gene MGC42105

The test system of assay [9] is NLK.
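Note: kd values determined as follow-up on hits from a single-replicate KINOMEscan panel screen.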

`Cc1ccc(-c2ccc3c(ccc4sc5c(c43)NC[C@@H](C)N=C5N(C)C)n2)cn1` yielded a Kd in assay [1] of over 10 µM.

The compound `Cc1c(Cn2c(C)nn3c(=O)cc(N4CCO[C@H](C)C4)nc23)cccc1C(F)(F)F` [GSK2373690] came in with an equilibrium dissociation constant (Kd) in [1] of over 10 µM.

In [2], `COc1ccc(-c2cc3c(C)nc(N)nc3n([C@H]3CC[C@H](O)CC3)c2=O)cn1` registered a Kd of over 10 µM.

Compound `CCc1ccc(-c2ccc3c(c2)-c2nn(C)cc2S(=O)(=O)N3C)cc1` came in with a dissociation constant (Kd) in assay [3] of over 10 µM.

The compound `COC(=O)c1c(-c2ccccc2)c2cc(Br)ccc2c(=O)n1Cc1ccc(NC(=O)CCC(=O)O)cc1` returned a Kd in assay [3] of over 10 µM.

As for `CCCC(=O)Nc1n[nH]c2ncc(-c3cccc4ccccc34)cc12` [SB-642057], the Kd in assay [4] is over 10 µM.

Compound `COc1cc(Nc2nccc(N3CCC(NC(=O)C(C)c4ccc(Cl)cc4)C3)n2)cc(OC)c1OC` (centres unmarked) [GSK1379757] returned a Kd in assay [5] of 0.74 µM. That is a sub-micromolar value.

Take `COc1cc(Nc2nccc(N3CCC(NC(=O)C4COc5ccccc5O4)C3)n2)cc(OC)c1OC` (centres unmarked) [GSK1379761]: the Kd in assay [5] was found to be 0.37 µM.

For the compound `COc1cc2nccc(Nc3ccc(OCc4ccc(NC(C)=O)cc4)cc3)c2cc1OC.Cl` [GW440135], the Kd in [6] and in assay [7] was over 10 µM each time.

As for `O=C1NC(=O)C(c2ccccc2)=C1Nc1cccc(O)c1` [SB-390534], the dissociation constant Kd in [8] was over 10 µM.

Compound `COc1cc(Nc2ccnc3ccc(C(F)(F)F)cc23)cc(OC)c1OC` [GW577382] registered a Kd in assay [8] of over 10 µM.

`OCCCNc1nccc(-c2c(-c3cccc(C(F)(F)F)c3)nn3cc(C(F)(F)F)ccc23)n1` [GW630813] yielded a Kd in assay [9] of 0.23 µM. This counts as sub-micromolar.

As to `CCc1nc(-c2cccc(C)c2)c(-c2ccncc2)s1`, the Kd in [9] came to 0.18 µM.

The values above are taken from publication PMC5540273 (PLoS ONE, 2017).
